# Experiments:
# [1] = target: Ribosomal protein S6 kinase alpha-1 (Homo sapiens) (UniProt Q15418); conditions: at 1 µM
# [2] = target: Ribosomal protein S6 kinase alpha-1 (Homo sapiens) (UniProt Q15418); conditions: at 10 µM
# [3] = target: Ribosomal protein S6 kinase alpha-3 (Homo sapiens) (UniProt P51812); conditions: at 1 µM
# [4] = target: Ribosomal protein S6 kinase alpha-3 (Homo sapiens) (UniProt P51812); conditions: at 10 µM
# [5] = target: Ribosomal protein S6 kinase alpha-2 (Homo sapiens) (UniProt Q15349); conditions: at 1 µM
# [6] = target: Ribosomal protein S6 kinase alpha-2 (Homo sapiens) (UniProt Q15349); conditions: at 10 µM
# [7] = target: Ribosomal protein S6 kinase alpha-6 (Homo sapiens) (UniProt Q9UK32); conditions: at 1 µM
# [8] = target: Ribosomal protein S6 kinase alpha-6 (Homo sapiens) (UniProt Q9UK32); conditions: at 10 µM
# [9] = target: Mitogen-activated protein kinase 14 (Homo sapiens) (UniProt Q16539); conditions: at 1 µM
# [10] = target: Mitogen-activated protein kinase 14 (Homo sapiens) (UniProt Q16539); conditions: at 10 µM
# [11] = target: Mitogen-activated protein kinase 11 (Homo sapiens) (UniProt Q15759); conditions: at 1 µM
# [12] = target: Mitogen-activated protein kinase 11 (Homo sapiens) (UniProt Q15759); conditions: at 10 µM
# [13] = target: T1, Mitogen-activated protein kinase 13 (Homo sapiens) (UniProt O15264); conditions: at 1 µM
# T1 sequence (whole entry): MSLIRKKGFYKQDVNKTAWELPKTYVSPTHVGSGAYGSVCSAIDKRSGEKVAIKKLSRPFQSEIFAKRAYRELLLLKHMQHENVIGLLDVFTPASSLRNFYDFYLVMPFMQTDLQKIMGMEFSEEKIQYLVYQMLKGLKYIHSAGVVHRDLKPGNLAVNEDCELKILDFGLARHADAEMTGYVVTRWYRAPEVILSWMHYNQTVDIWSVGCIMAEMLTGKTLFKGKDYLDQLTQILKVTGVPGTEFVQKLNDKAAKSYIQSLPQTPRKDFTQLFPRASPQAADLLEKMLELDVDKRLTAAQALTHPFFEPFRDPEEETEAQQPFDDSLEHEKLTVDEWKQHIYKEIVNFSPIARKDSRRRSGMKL
# [14] = target: T1, Mitogen-activated protein kinase 13 (Homo sapiens); conditions: at 10 µM
# [15] = target: T2, Serine/threonine-protein kinase Sgk1 (Homo sapiens) (UniProt O00141); conditions: at 1 µM
# T2 sequence (whole entry): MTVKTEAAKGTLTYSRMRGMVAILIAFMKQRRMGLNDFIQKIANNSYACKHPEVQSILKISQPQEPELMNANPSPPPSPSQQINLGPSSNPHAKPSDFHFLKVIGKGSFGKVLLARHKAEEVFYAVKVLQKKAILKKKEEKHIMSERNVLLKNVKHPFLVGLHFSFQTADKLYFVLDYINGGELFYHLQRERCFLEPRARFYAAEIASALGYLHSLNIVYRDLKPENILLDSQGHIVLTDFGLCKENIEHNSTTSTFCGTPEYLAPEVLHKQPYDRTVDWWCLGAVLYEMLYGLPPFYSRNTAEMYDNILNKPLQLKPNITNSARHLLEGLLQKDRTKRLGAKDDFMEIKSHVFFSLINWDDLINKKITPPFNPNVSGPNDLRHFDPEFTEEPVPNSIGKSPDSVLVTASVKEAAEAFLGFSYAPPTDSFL
# [16] = target: T2, Serine/threonine-protein kinase Sgk1 (Homo sapiens); conditions: at 10 µM
# [17] = target: T3, Serine/threonine-protein kinase Sgk2 (Homo sapiens) (UniProt Q9HBY8); conditions: at 1 µM
# T3 sequence (whole entry): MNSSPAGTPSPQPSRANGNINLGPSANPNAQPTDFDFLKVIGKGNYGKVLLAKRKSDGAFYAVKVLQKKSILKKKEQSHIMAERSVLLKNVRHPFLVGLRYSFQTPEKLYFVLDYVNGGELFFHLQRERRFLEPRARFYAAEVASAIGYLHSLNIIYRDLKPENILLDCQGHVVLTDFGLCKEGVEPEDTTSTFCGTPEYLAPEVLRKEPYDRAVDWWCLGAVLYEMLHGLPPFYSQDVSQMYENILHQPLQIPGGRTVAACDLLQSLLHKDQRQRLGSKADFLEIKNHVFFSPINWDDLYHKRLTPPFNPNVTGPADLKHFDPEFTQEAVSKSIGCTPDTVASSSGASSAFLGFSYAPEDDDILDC
# [18] = target: T3, Serine/threonine-protein kinase Sgk2 (Homo sapiens); conditions: at 10 µM
# [19] = target: T4, Serine/threonine-protein kinase Sgk3 (Homo sapiens) (UniProt Q96BR1); conditions: at 10 µM
# T4 sequence (whole entry): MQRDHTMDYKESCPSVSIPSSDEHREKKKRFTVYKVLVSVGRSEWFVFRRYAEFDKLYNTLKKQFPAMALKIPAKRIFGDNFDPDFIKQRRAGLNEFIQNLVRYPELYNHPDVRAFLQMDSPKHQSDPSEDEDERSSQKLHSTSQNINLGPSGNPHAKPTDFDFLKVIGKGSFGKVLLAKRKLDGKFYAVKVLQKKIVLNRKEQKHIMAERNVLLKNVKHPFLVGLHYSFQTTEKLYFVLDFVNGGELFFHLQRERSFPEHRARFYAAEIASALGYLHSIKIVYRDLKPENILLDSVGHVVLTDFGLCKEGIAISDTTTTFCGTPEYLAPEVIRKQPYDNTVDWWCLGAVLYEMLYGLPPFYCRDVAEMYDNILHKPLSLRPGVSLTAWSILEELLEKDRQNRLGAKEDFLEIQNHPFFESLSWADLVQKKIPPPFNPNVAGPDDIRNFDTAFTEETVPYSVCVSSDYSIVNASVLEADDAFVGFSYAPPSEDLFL
# [20] = target: Serine/threonine-protein kinase SIK1 (Homo sapiens) (UniProt P57059); conditions: at 1 µM
# Sequence of Serine/threonine-protein kinase SIK1 (Homo sapiens) (P57059 whole entry): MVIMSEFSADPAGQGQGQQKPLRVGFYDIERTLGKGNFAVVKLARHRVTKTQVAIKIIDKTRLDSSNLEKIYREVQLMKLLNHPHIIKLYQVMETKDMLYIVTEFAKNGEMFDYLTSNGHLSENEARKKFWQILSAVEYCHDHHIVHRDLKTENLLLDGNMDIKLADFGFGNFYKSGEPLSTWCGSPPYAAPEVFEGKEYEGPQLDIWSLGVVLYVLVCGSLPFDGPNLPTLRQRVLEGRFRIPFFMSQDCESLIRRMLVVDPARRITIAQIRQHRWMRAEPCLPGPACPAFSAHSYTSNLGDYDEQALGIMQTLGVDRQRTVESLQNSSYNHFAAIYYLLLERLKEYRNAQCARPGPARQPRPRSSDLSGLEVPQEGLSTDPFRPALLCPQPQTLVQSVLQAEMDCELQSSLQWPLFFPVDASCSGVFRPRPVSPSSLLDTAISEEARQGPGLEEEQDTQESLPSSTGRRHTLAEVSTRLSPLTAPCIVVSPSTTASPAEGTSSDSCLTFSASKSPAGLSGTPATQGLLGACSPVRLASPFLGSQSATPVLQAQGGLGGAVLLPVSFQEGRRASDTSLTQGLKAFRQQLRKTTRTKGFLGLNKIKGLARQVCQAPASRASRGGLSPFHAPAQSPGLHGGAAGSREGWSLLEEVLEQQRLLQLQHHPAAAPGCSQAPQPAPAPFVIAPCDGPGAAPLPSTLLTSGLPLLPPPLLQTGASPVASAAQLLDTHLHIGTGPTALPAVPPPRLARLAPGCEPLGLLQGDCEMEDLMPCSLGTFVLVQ
# Sequence of Ribosomal protein S6 kinase alpha-1 (Homo sapiens) (Q15418 whole entry): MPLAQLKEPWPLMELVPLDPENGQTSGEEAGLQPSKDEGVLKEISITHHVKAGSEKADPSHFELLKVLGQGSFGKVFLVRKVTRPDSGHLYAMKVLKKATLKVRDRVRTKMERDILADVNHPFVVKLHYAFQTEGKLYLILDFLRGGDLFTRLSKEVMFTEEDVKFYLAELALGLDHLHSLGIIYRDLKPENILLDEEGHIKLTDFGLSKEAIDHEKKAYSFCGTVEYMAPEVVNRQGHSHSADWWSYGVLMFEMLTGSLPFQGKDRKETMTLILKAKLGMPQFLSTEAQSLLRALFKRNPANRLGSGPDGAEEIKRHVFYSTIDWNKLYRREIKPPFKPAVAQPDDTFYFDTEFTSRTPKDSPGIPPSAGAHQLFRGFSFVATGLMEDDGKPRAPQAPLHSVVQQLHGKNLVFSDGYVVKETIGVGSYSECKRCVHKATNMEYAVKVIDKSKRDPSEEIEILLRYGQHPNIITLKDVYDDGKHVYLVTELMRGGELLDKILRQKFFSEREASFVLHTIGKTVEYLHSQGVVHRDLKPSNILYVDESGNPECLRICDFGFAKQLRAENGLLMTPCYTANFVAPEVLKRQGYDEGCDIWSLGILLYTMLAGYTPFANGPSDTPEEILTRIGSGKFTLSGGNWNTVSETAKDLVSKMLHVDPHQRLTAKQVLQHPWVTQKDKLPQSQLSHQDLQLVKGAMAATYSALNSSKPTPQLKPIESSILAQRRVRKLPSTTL
# Sequence of Ribosomal protein S6 kinase alpha-2 (Homo sapiens) (Q15349 whole entry): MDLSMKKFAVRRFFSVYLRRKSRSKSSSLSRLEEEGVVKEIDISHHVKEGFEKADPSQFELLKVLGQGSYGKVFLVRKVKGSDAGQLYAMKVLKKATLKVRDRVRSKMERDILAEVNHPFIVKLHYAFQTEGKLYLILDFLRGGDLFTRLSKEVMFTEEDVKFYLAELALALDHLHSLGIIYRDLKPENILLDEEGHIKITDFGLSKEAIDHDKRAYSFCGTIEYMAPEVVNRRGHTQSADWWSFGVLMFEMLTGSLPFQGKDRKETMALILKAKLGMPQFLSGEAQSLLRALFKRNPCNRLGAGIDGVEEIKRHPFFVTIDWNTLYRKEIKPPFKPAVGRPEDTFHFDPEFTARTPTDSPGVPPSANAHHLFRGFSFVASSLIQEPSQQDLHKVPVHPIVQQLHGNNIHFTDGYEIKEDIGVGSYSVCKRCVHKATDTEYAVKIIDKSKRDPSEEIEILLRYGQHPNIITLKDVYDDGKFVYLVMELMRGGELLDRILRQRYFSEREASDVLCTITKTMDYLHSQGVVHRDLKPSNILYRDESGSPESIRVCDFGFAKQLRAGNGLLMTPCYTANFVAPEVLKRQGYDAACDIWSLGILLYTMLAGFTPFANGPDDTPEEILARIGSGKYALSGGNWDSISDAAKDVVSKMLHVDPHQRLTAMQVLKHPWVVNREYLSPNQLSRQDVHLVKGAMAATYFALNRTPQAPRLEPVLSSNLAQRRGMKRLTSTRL
# Sequence of Mitogen-activated protein kinase 14 (Homo sapiens) (Q16539 whole entry): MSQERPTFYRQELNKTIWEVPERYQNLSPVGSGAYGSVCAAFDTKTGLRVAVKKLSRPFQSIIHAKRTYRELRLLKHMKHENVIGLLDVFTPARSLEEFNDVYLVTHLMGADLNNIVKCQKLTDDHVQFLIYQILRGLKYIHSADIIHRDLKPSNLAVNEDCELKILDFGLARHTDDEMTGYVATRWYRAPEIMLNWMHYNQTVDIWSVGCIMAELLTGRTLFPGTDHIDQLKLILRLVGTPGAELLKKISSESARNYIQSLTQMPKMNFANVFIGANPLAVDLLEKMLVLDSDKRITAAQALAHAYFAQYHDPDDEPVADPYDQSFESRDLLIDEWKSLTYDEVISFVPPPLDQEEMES
# Sequence of Ribosomal protein S6 kinase alpha-6 (Homo sapiens) (Q9UK32 whole entry): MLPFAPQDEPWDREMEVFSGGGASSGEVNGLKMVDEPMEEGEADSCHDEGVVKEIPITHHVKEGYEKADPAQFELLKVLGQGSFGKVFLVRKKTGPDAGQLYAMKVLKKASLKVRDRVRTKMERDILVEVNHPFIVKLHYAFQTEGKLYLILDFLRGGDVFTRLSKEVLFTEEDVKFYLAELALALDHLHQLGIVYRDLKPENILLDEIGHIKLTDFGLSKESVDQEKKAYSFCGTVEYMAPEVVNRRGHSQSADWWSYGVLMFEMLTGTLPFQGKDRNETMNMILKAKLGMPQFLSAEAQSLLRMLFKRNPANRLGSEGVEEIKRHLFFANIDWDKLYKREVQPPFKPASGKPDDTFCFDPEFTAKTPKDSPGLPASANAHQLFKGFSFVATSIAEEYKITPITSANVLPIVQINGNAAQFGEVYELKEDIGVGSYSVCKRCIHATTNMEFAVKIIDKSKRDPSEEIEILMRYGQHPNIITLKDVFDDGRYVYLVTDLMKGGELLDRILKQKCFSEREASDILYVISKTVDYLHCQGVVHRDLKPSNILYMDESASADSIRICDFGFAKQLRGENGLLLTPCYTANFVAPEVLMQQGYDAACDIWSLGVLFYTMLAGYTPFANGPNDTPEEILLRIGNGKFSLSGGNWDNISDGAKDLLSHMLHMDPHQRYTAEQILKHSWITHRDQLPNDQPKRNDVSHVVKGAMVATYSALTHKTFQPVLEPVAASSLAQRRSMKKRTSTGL
# Sequence of Mitogen-activated protein kinase 11 (Homo sapiens) (Q15759 whole entry): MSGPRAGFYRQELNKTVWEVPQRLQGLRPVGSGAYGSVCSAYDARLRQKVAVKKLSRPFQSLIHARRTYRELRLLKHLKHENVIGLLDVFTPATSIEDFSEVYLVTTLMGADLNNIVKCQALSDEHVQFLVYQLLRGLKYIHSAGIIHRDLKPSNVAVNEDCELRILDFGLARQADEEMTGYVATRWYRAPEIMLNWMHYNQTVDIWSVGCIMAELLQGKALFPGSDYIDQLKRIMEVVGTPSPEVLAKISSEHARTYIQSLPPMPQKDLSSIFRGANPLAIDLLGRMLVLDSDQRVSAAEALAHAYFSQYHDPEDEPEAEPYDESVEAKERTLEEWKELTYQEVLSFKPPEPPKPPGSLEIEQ
# Sequence of Ribosomal protein S6 kinase alpha-3 (Homo sapiens) (P51812 whole entry): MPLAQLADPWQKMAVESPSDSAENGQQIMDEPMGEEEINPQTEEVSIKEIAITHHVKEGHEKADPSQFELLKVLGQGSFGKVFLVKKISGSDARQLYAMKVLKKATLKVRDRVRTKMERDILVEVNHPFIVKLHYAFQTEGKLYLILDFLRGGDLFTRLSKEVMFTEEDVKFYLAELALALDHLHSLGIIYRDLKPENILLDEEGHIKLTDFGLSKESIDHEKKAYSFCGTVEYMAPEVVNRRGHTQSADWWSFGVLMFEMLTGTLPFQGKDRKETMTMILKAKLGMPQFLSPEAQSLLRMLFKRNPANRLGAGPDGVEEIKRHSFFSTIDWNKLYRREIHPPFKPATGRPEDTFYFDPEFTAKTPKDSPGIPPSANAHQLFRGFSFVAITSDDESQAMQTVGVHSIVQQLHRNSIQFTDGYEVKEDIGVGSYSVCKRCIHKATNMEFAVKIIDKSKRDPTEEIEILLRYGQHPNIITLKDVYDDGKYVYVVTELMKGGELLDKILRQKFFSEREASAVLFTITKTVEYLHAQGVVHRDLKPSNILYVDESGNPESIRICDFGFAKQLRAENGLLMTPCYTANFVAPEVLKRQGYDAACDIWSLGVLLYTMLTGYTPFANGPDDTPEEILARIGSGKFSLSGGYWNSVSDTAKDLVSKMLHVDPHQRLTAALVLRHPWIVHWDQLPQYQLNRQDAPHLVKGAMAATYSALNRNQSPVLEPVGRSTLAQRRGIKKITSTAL
SMILES,residual activity [1] [%],residual activity [2] [%],residual activity [3] [%],residual activity [4] [%],residual activity [5] [%],residual activity [6] [%],residual activity [7] [%],residual activity [8] [%],residual activity [9] [%],residual activity [10] [%],residual activity [11] [%],residual activity [12] [%],residual activity [13] [%],residual activity [14] [%],residual activity [15] [%],residual activity [16] [%],residual activity [17] [%],residual activity [18] [%],residual activity [19] [%],residual activity [20] [%]
Oc1n[nH]c2nnc(-c3c(-c4ccccc4)nn4ccccc34)cc12,114,111,96,86,90,78,91,106,93,85,94,91,96,96,69,86,96,80,81,109
Cc1nc2cc3nc(-c4cccs4)cnc3cc2n1C,115,89,102,75,107,83,101,84,114,112,100,97,112,103,113,–,104,64,98,100
C[C@@H](N)[C@H]1CC[C@H](C(=O)Nc2ccncc2)CC1,–,48,–,–,62,11,110,60,106,107,114,120,112,111,100,94,97,96,105,–
Cc1cc2ncc(-c3ccccc3)nc2cc1C,95,86,50,40,110,101,97,100,85,82,–,–,–,102,102,102,99,107,90,80
Cn1nc2c3c(cccc31)C(=O)c1ccccc1-2,–,93,58,42,90,63,59,67,91,90,101,92,94,88,77,72,100,69,74,132
CC(=O)c1ccc(N2CCOCC2)cc1O,–,110,64,56,105,107,128,102,–,–,106,104,–,–,109,62,105,66,–,90
